SENP8 block-1: human SENP8 protease inhibitors, primary screen, biochemical, fluorescence, Nedd8 protein substrate, uHTS; recombinant SENP8; AID 602440, 2012; inhibition, % at 20 µM; hit rate 0.64% among 360,000; in the data active = inhibition mostly above about 40%, no sharp cut-off; inactive = mostly below about 27%
SENP8 block-2: SENP8 protease inhibitors, primary screen, biochemical, luminescence; Sentrin-specific protease 8 (Homo sapiens), Q96LD8; purified SENP8, Z-RLRGG-aminoluciferin cleavage; inhibition, % at 10 µM; hit rate 1.2% among 330,000; AID 2540, 2010; in the data active = inhibition above about 50%
SENP7 block: SENP7 protease inhibitors, primary screen, biochemical, luminescence, uHTS; hit rate 1.5% among 330,000; Sentrin-specific protease 7 (Homo sapiens), Q9BQF6; AID 434973, 2010; recombinant SENP7, Z-RLRGG-aminoluciferin luminescence, 40 min; inhibition, % at 5 µM;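 active = inhibition above about 50% at the single test dose, limit read from the data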;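 note: plate controls were DMSO with enzyme for no effect and no enzyme buffer wells for full effect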
SENP6 block: SENP6 protease inhibitors, primary screen, biochemical, luminescence, uHTS. inhibition, % at 10 µM. Sentrin-specific protease 6 (Homo sapiens), Q9GZR1. AID 2599, 2010. hit rate 1.8% among 330,000. Recombinant SENP6 catalytic domain, aminoluciferin luminescence;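 active = inhibition above about 50% at the single tested dose, limit read from the data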;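 note: plate controls were DMSO wells with enzyme for no effect and DMSO wells lacking enzyme for full effect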
HSP90 refold inh: HSP90 inhibitors, primary screen, cell lysate, luminescence; Heat shock protein HSP 90 (rabbit reticulocyte lysate; luciferase refolding); Rabbit reticulocyte lysate, luciferase refolding luminescence, 3 h; inhibition, % at 5.6 µM; hit rate 0.91% among 290,000; AID 1789, 2009;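 active = inhibition above the screen-wide mean plus 3 SD, computed separately per campaign, cut at about 16% in these data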;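 note: 0% = DMSO wells and 100% = 60 µM geldanamycin wells; inhibitors lower the luminescence because luciferase stays unfolded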
Platelet DG rel: inhibitors of platelet dense granule secretion, primary screen, cell-based, MLPCN, human platelets; human platelet-rich plasma, SFLLRN dense granule ATP release, luminescence; inhibition, %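 (compounds screened at 7.5 µM in platelet-rich plasma)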; hit rate 0.22% among 300,000; AID 1663, 2009;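 active = mean replicate score, as percent of positive control, at or above 50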
HSP90 inh confirm: HSP90 inhibitors, confirmation, cell lysate, luminescence; shares compounds with HSP90 refold inh; rabbit reticulocyte lysate, luciferase refolding luminescence, 3 h; inhibition, % at 5.9 µM; hit rate 64% among 2,300; in the data active = inhibition above about 18%;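 note: 0% = vehicle wells and 100% = reference inhibitor wells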
FLuc counter: firefly luciferase inhibitors, HSP90 counter-screen, confirmation, artefact control for HSP90 inhibitor project, biochemical, luminescence, triplicate; shares compounds with HSP90 refold inh; purified native firefly luciferase; inhibition, % at 5.9 µM; hit rate 48% among 2,300; AID 1847, 2009;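 active = inhibition above the mean inhibition of all tested sample wells plus 3 SD, cut at about 10% in these data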;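 note: 0% = DMSO with luciferase and 100% = wells lacking luciferase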
Target sequence (P08659 whole entry, looked up): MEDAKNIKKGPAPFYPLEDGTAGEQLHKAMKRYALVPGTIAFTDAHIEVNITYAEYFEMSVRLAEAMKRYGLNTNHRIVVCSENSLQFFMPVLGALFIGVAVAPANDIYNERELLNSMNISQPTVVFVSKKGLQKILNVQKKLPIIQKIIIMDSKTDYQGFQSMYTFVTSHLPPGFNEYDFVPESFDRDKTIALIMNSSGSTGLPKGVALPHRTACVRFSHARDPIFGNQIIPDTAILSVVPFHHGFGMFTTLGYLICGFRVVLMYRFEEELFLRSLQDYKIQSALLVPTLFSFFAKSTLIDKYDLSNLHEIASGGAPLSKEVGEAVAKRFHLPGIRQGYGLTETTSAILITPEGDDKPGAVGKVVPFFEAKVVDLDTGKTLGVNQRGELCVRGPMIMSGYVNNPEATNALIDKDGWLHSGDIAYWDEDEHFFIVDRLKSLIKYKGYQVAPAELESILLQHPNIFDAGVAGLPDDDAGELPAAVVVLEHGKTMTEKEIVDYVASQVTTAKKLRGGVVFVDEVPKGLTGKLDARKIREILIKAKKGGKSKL
SENP8 confirm: SENP8 protease inhibitors, retest, confirmation, biochemical, luminescence, single concentration; shares compounds with SENP7 block; Recombinant SENP8, Z-RLRGG-aminoluciferin luminescence, 60 min; inhibition, % at 12.5 µM; hit rate 40% among 6,200; AID 488912, 2010;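 active = mean inhibition across replicates above about 50%, limit read from the data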
SENP6 confirm: SENP6 protease inhibitors, confirmation, biochemical, luminescence, single concentration | shares compounds with SENP7 block | recombinant SENP6, Z-RLRGG-aminoluciferin luminescence | inhibition, % at 12.5 µM | hit rate 58% among 6,200 | AID 488915, 2010
SENP7 confirm: SENP7 protease inhibitors, retest, confirmation, biochemical, luminescence, single concentration; shares compounds with SENP7 block; recombinant SENP7, Z-RLRGG-aminoluciferin luminescence, 40 min; inhibition, % at 12.5 µM; hit rate 69% among 6,200; AID 488917, 2010
Casp3 SENP sel: caspase-3 protease inhibitors, confirmation, selectivity assay for SENP inhibitor project, biochemical, single concentration | shares compounds with SENP7 block | hit rate 60% among 6,200 | AID 488918, 2010 | inhibition, % at 12.5 µM | purified caspase-3, Z-DEVD-aminoluciferin luminescence, 60 min;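 active = mean inhibition above about 50%, limit read from the data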;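 note: plate controls were enzyme with DMSO for no effect and wells without caspase-3 for full effect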
Target sequence (P42574 28-227 limits assumed): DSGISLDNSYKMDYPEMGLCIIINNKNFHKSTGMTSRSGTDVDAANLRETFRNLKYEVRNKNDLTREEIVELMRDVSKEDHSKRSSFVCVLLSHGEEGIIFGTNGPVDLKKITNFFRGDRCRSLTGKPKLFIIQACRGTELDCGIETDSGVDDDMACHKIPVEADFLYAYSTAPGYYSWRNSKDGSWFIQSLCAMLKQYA
SENP luc ctr: interferes with luciferase luminescence in SENP counter-screen | AID 488919 | inhibition, % at 12.5 µM | Pre-incubated SENP8/Z-RLRGG-aminoluciferin, luciferase luminescence interference | hit rate 39% among 6,200 | shares compounds with SENP7 block;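 active = mean inhibition above about 50% when retested at one dose, limit read from the data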;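 note: plate controls were DMSO wells with completed reaction for no effect and substrate without enzyme for full effect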
Starred values were filed as active, the others as inactive; . = not tested or not shown. The list is not random: actives were taken first. Their share in the collection is about 2.8%.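 Rule for the calls, unless noted: active = mean inhibition above about 50% in the one-dose retest (limit read from the data); inactive = the rest.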

SMILES	SENP8 block-1	SENP8 block-2	SENP7 block	SENP6 block	HSP90 refold inh	Platelet DG rel	HSP90 inh confirm	FLuc counter	SENP8 confirm	SENP6 confirm	SENP7 confirm	Casp3 SENP sel	SENP luc ctr
COc1cccc2oc3cc(C#CC4(O)CCCCC4)ccc3c(=O)c12	-355.2	83.9*	84.1*	80.9*	25.6*	14.7	29.7*	19.4*	89.1*	89.4*	97.4*	71.9*	54.7*
O=C1c2ccccc2C(O)(c2ccccc2)N1c1ccncc1 (stereo unspecified)	12.8	3.9	5.8	-1.6	3.4	-5.8	.	.	.	.	.	.	.
Cc1cccc(NC(=O)COc2ccc(Br)cc2)n1	14.0	-3.4	18.3	6.3	-4.3	-1.9	.	.	.	.	.	.	.
COc1cccc(/C=C2\Oc3ccc(O)cc3C2=O)c1O	-175.0	55.8*	64.4*	71.1*	17.5*	45.1	32.8*	33.5*	71.7*	69.1*	90.3*	72.4*	16.1
Clc1cccc(-c2nc(-c3ccccn3)no2)c1	15.0	92.4*	97.9*	96.0*	57.4*	21.6	81.9*	75.7*	97.0*	98.0*	101.8*	97.2*	96.6*
Cc1cc(S(=O)(=O)Nc2ccc(C(=O)NC3CC3)cc2)ccc1F	12.1	.	.	.	.	.	.	.	.	.	.	.	.
O=C(O)/C(=C\c1ccc(-c2ccccc2[N+](=O)[O-])o1)c1ccccc1	1.9	47.5	0.0	58.2*	33.5*	-8.5	-4.9	-9.2	59.8*	65.8*	73.6*	58.9*	53.8*
Cc1ccc(-c2nc(-c3ccccn3)no2)cc1	26.8	97.6*	98.8*	99.4*	93.6*	52.4*	97.7*	93.9*	3.5	100.7*	103.3*	99.5*	98.7*
O=C(Cc1ccc(S(=O)(=O)N2CCOCC2)s1)N1CCN(S(=O)(=O)c2cccc([N+](=O)[O-])c2)CC1	-4.2	4.3	-1.1	-9.2	.	-3.1	.	.	.	.	.	.	.
COc1cccc(OC)c1C(=O)Nc1ccnn1C	12.7	-9.1	-6.6	-43.4	-2.8	-2.6	.	.	.	.	.	.	.
O=C(Nc1ccc(S(=O)(=O)N2CCOCC2)cc1)c1ccc(Cl)cc1Cl	9.6	-5.3	-4.7	7.5	-3.3	-1.2	.	.	.	.	.	.	.
CN=C1S/C(=C\c2cc(C)n(-c3ccccc3F)c2C)C(=O)N1C	-13.7	62.7*	65.8*	42.1	49.4*	15.2	65.2*	62.6*	86.2*	87.6*	95.8*	70.1*	74.0*
Cc1nc2ccc(NC(=O)Cc3c(F)cccc3Cl)cc2s1	15.2	-15.7	1.6	-21.9	-9.0	-3.4	.	.	.	.	.	.	.
C=CCn1c(SCC(=O)NCC)nnc1-c1cc2c(s1)CCC(CC)C2 (stereo unspecified)	-24.4	-4.1	0.2	9.2	-1.3	-11.9	.	.	.	.	.	.	.
Nc1ccc(-c2nc3cc(N)ccc3s2)cc1	-428.6	83.9*	89.9*	75.5*	25.0*	.	47.2*	38.8*	92.8*	93.1*	100.2*	90.2*	90.3*
CCOC(=O)c1ccc(NC(=S)NC(=O)c2cncc(Br)c2)cc1	12.9	-2.9	-3.7	-4.5	1.4	-4.5	.	.	.	.	.	.	.
Cc1ccc(S(=O)(=O)/N=C2\C=C(Nc3cccc(C(=O)O)c3)C(=O)c3ccccc32)c(C)c1	80.7*	93.7*	55.4*	95.0*	92.1*	-3.4	90.4*	-17.1	60.2*	97.1*	47.5	19.2	0.3
Cc1ccc(-c2nc(-c3ccccn3)no2)cc1[N+](=O)[O-]	12.5	84.7*	88.5*	92.0*	29.7*	24.3	57.8*	52.3*	62.9*	82.9*	88.2*	84.8*	22.8
CC(=O)Nc1ccc(S(=O)(=O)N(C)c2ccc(OCC(=O)OCC(=O)NCc3ccco3)cc2)cc1	15.9	4.6	-2.3	-16.1	2.0	-0.3	.	.	.	.	.	.	.
COCCNC(=O)C1(C)CCCN(Cc2ccc(Cl)nc2)C1 (stereo unspecified)	13.1	.	.	.	.	.	.	.	.	.	.	.	.
O=C(Nc1ccccc1C(=O)O)c1ccccc1	-3.2	21.4	-0.5	29.9	3.8	8.5	.	.	.	.	.	.	.
O=C(COC(=O)c1ccccc1)Nc1ncc([N+](=O)[O-])s1	16.8	5.5	-4.2	5.4	.	.	.	.	.	.	.	.	.
CC(C)c1ccc(OCc2cccc(C(=O)N/N=C/c3cccnc3)c2)cc1	5.0	.	.	.	11.5	-7.6	.	.	.	.	.	.	.
C=CCn1c(Br)nc2c1c(=O)n(C)c(=O)n2C	8.8	-0.6	0.0	-10.7	2.8	3.0	.	.	.	.	.	.	.
CC(C)C[C@H]1CN(CCCC[C@H]2CNC(=O)C(=O)N2CCC2CCCCC2)C(=O)C(=O)N1CC1CCCCC1	13.9	.	.	.	.	.	.	.	.	.	.	.	.
O=C(/C=C/c1ccco1)N1CCc2ccccc21	13.3	91.2*	90.8*	93.4*	23.6*	46.3	41.2*	24.8*	-1.2	96.0*	101.8*	96.7*	94.2*
c1ccc2nc(-c3ccc(N4CCOCC4)cc3)ccc2c1	-280.8	81.3*	97.4*	93.4*	26.5*	57.5*	79.5*	71.2*	66.0*	80.0*	93.3*	76.2*	38.8
Cc1cc(C(=O)CSc2nnc3ccccn23)c(C)n1-c1ccccc1	6.0	37.4	52.4*	62.2*	61.8*	5.5	86.4*	78.8*	34.9	35.9	78.6*	79.0*	60.8*
CCC(=O)Nc1c(C#N)c2nc3ccccc3nc2n1C1CCCCC1	-368.4	-2.1	-1.7	14.5	-1.4	0.7	.	.	.	.	.	.	.

Screens (PubChem BioAssay)
